We go through 113 molecules from ChEMBL document CHEMBL4513216, “Probing the Open Global Health Chemical Diversity Library for Multistage-Active Starting Points for Next-Generation Antimalarials” (ACS Infect Dis, 2020).

SMILES strings stand for the structures. Screen size: about 69,000 compounds; about 8,600 (12%) showed an effect of 50% or more. For the sample, strong results were picked, then their nearest neighbours and some compounds at random.

The test has as its system Plasmodium berghei. In words: Screen against P. berghei liver stage (PbLuc), transformed with Luciferase, at 10uM. Type of test: functional, HepG2. To be noted: tested at 10 uM.
As to `CCOC(=O)CCCNC(=O)CN1CCN(c2ncccn2)CC1`, the INHIBITION is reported as 1.81%. With `CS(=O)(=O)CCOc1nc(-c2ccccc2Cl)no1`, the INHIBITION is given as -3.94%.

With `COc1ccc(CCc2nnc(NC(=O)C3CC34CCC4)s2)cc1OC` (stereo not drawn), the INHIBITION turned out to be 4.32%. The figure for `CCCN(Cc1nnnn1C1CC1)CC1COc2ccccc2O1` (stereo not drawn) is -16.6%; for `CCc1nnc2n1CCN(C(=O)c1ccnc(N(C)C)c1)C2` it is 19.2%; for `CCc1ccc(CN2CCC3(CC2)CN(c2cnn(C)c2)C(=O)CO3)o1` it is 34.4%. Consider `CS(=O)(=O)N1CCCC(n2nnn(-c3ccccc3)c2=O)C1` (stereo not drawn), for which the INHIBITION is 17.55%. In the case of `CC1=NC2(CCN(CC(C)c3ccccc3)CC2)C(=O)N1` (stereo not drawn) it was 14%.

`CCn1cc(CN2CCCC(COc3ccc(F)cc3)C2)cn1` (stereo not drawn): the INHIBITION stood at 74%.

As to `CCOCC(=O)Nc1cccc(Oc2ccccn2)c1`, the INHIBITION is listed as -13.4%.

As to `Cn1cc(C#N)c(=O)n(CC(O)c2ccccc2F)c1=O` (stereo not drawn), the INHIBITION is -4.185%.

For the molecule `CCn1cnnc1CNC(=O)N1CCCC1`, the INHIBITION was -3.2%. The figure for `Cc1cccc(Nc2cc(C3CCCN(CC(N)=O)C3)ccn2)n1` (stereo not drawn) is 81.55%; for `CC(=O)N1CCC2(CC1)c1ncc(-c3ccccc3)n1CCN2C` it is 43%; for `Cc1n[nH]c(C)c1C1CCCN1C(=O)NCC(=O)Nc1ccccc1` (stereo not drawn) it is 22%. In the case of `CC(C)NC(=O)N1CCN(S(C)(=O)=O)CC2(CNC(=O)C2)C1` (stereo not drawn) it was -3.52%. With `c1ccc(CN2CC[C@@H]3O[C@H](COCc4ccncc4)CC[C@@H]32)nc1`, the INHIBITION amounted to 14.8%. Take `COc1ccccc1CN1CCC(Cc2cnc(CN(C)C)cn2)CC1`: the INHIBITION was 8.12%. In the case of `O=C1NC2(CCN(Cc3cccs3)CC2)CC1c1ccncc1` (stereo not drawn) it was 59.1%; in that of `COCCN(CCOC)Cc1nc2c(cnn2C)c(=O)[nH]1`, 27.8%; in that of `COc1ccc(CNCc2ccnc(N3CCOCC3)c2)cc1OC`, 27.1%. Regarding `O=C(c1cn(-c2ccc(F)cc2)nn1)N1CCCC(n2cccn2)C1` (stereo not drawn), the INHIBITION is recorded as -73.2%. The figure for `CC(C)N(CC(N)=O)Cc1csc(COc2ccc(F)cc2)n1` is 81.5%; for `O=C(NCCO)c1sc2ncccc2c1C1CNCCO1` (stereo not drawn) it is 9.98%; for `O=C(c1ccc2c(c1)[nH]c(=O)n2C1CCC(O)CC1)N1CCOCC1` (stereo not drawn) it is 48%.

Take `Brc1cccc(-c2noc(CN3CCOCC3)n2)c1`: the INHIBITION is listed as 43.3%. The figure for `c1coc(CN2CCCn3c(nnc3Cn3cccc3)C2)c1` is 45.4%; for `O=C1CCC(C(=O)NCc2nn(-c3ccccc3)c3c2CCC3)CN1` (stereo not drawn) it is 41.9%. The figure for `O=C(CC1CCCCC1)NC1CCCCNC1=O` (stereo not drawn) is -65.3%; for `CN(Cc1ccc(Cl)s1)C(=O)CN(C)C1CCCc2ccccc21` (stereo not drawn) it is 85.9%; for `CS(=O)(=O)N1CCN(C(=O)c2cc(-c3cccs3)cs2)CC1` it is 33.3%. The figure for `C[C@@H]1CCC[C@H](C)N1CC(=O)N1CCc2[nH]c(-c3ccccc3)nc2C1` is 64.8%.

Consider `O=C(NCc1ccncc1)N1CCSCC1c1ccc(Cl)cc1` (stereo not drawn), for which the INHIBITION is recorded as -23.2%.

`Cc1n[nH]c(CN2CCN(C(=O)C3CCC3)[C@@H]3CS(=O)(=O)C[C@@H]32)n1`: the INHIBITION came out at -2.79%.

Consider `COc1cccc(C(=O)NCc2ccccc2S(=O)(=O)N(C)C)c1`, for which the INHIBITION was found to be 45.2%.

In the case of `COc1cccc(CN2C[C@H]3CC[C@H]2C3)c1OCCN1CCOCC1`, the INHIBITION is -14.5%. In the case of `COc1ccc(S(=O)(=O)N2CCOC(Cn3ccnc3)C2)cc1` (stereo not drawn) it was 8.12%; in that of `O=C(c1cc[nH]n1)N1CCCC(c2cc(C(F)(F)F)[nH]n2)C1` (stereo not drawn), 25.1%. The figure for `Cc1cccc(NC(=O)[C@@H]2CCCN2Cc2nnc(C(C)C)n2C)n1` is 24.3%; for `Cc1cc(C)n(CC2CN(CC(=O)NC3CCCCC3)CCO2)n1` (stereo not drawn) it is 8.64%. In the case of `c1ccc(CCN2CCN(C3CCOC4(CCOCC4)C3)CC2)cc1` (stereo not drawn) it was 36.8%; in that of `CC(C)(C)c1nnc(CN2CCCC2Cn2cncn2)o1` (stereo not drawn), 32.707%. `Cc1nn(C)c2c(=O)n(Cc3ccc(C#N)cc3)nnc12`: the INHIBITION is given as 8.15%. Turning to `CC(Oc1ccc2c(c1)OCO2)C(=O)N1CCC(N2CCCC2)CC1` (stereo not drawn), the INHIBITION was found to be -5.22%. The figure for `O=C(Cc1cccnc1)N1CCC2(CCN(CC3CCCCC3)C2)CC1` is 26.4%; for `Cc1noc2ncnc(NC(CC(C)(C)C)c3cccnc3)c12` (stereo not drawn) it is 23.5%; for `O=C(CCc1ccsc1)NS(=O)(=O)Cc1ccon1` it is 55.4%. The figure for `CN(C)C(C)(C)CNCc1cn(C)nc1-c1cccnc1` is 23.7%; for `CCn1c(NCc2ccccn2)nc2c(C)nn(C)c2c1=O` it is 18.4%; for `CNS(=O)(=O)c1ccc(CNC(=O)N(C)CC(O)COC)cc1` (stereo not drawn) it is 36.3%. As for `O=C(NCC1CCCN1CCc1ccccc1)NCC1(O)CCC1` (stereo not drawn), the INHIBITION was 19.2%. On to `CC(c1ccccn1)N(C)Cc1ccc(-n2cncn2)cc1` (stereo not drawn), for which the INHIBITION is 28.5%.

`O=S(=O)(NC[C@]12COC[C@H]1CN(CCc1ccccc1)C2)C1CC1`: the INHIBITION came out at 24.9%. The figure for `c1ccc(CO[C@H]2CN(c3ncccn3)C[C@@]23CCCO3)cc1` is -42.1%; for `Cc1n[nH]c(C)c1-c1cc(-c2cccc(O)c2)nc(N)c1C#N` it is 57.6%.

For `O=C(C1CCCOC1)N1CCCc2ccccc21` (stereo not drawn), the INHIBITION is -21%. The figure for `Cc1ccc2nc(CNc3ccccc3C(=O)NC3CC3)cn2c1` is 7.38%; for `c1ccc(Cc2nc(CN3CCCC3Cn3cncn3)cs2)cc1` (stereo not drawn) it is 23.5%.

With `Cn1nc(C2CCCN2)c2c(C(=O)NCC(F)(F)F)cc(C3CC3)nc21` (stereo not drawn), the INHIBITION was found to be 28.4%. The figure for `N#Cc1ccc(N2CCC(NS(=O)(=O)c3cccs3)CC2)c(F)c1` is 20.9%.

In the case of `CNC(=O)[C@H]1C[C@@H]2CN(C(=O)c3cccnc3)C[C@@H]2N1S(C)(=O)=O`, the INHIBITION came out at 10.5%. In the case of `Cc1n[nH]c(C)c1CNC(=O)N(Cc1ccccc1)CC(C)(C)O`, the INHIBITION was 68%. For the molecule `COCCC(=O)N1CCC(c2ccc3c(NC(C)C)n[nH]c3n2)C1` (stereo not drawn), the INHIBITION was -36.4%. In the case of `OCCN(Cc1ccccc1)Cc1ccsc1` it was 3.96%; in that of `CC(C)CNC(=O)Nc1ccc(CN2CCOC2=O)cc1`, 23.2%; in that of `CCN(Cc1ccncc1)Cc1cn(-c2ccccc2)nn1`, 5.33%. With `Cc1csc(CN2CCn3c(COc4cccnc4)cnc3C2C)n1` (stereo not drawn), the INHIBITION is given as 31.2%. Regarding `Cc1cc(F)ccc1CNCc1cccc(C(=O)N2CCCC2)c1`, the INHIBITION is given as 7.67%. In the case of `Cc1nc(Nc2ccccn2)cc(C2CCCN2Cc2ncc[nH]2)n1` (stereo not drawn) it was 50.1%; in that of `O=C(c1cc(-n2cnnn2)ccc1Cl)N1CCN(c2ccccc2)CC1`, 10.1%. In the case of `CN(C)C(C(=O)NCC1(O)CCCCC1)c1c(F)cccc1F` (stereo not drawn) it was -21.2%; in that of `CCOCC1CN(Cc2ccco2)Cc2nccn2C1` (stereo not drawn), 10.7%; in that of `CC(=O)NCC1CCC2(CCN(c3ncc(C(C)=O)c(C)n3)CC2)O1` (stereo not drawn), 56.7%. In the case of `CCCN(CC(=O)N(C)C)C(=O)c1ccc(-c2nc(C)cs2)cc1` it was 18.9%; in that of `Cc1ccsc1C(=O)N1CCN(Cc2cscn2)CC1`, -6.14%. Consider `Cc1cc(C)nc(Nc2cccc(C3CCCN(C(C)C)C3)n2)n1` (stereo not drawn), for which the INHIBITION is on record as -21.4%. `O=C(Cc1n[nH]c(-c2cncc(Br)c2)n1)NCc1ccncc1`: the INHIBITION is listed as 29.4%.

In the case of `O=C(c1cscn1)N1CCc2ncc(Cn3cncn3)n2CC1`, the INHIBITION is given as 38.1%. In the case of `CCOc1ccc(NC(=O)C2OC(c3cccs3)=NN2C(C)=O)cc1` (stereo not drawn) it was 11.5%; in that of `O=C(c1ccc(F)cc1F)N1C[C@@H]2CC[C@H]1CN(Cc1ccccc1)C2`, 41.5%. In the case of `Cc1ccsc1C(=O)NC(C)c1ccc2c(c1)CCC(=O)N2` (stereo not drawn) it was 11.7%; in that of `OCCOCc1n[nH]c2c1CN(Cc1cccs1)C2`, 58.5%; in that of `Cn1cc(NC(=O)Cc2ccccc2Br)cc1C(N)=O`, -3.21%.

Take `CSc1nccc(N2CCC3(CCCN(Cc4cccc(C)c4)C3)C2)n1` (stereo not drawn): the INHIBITION came out at 69.9%.

Consider `c1ccc(C(NCc2nnc(-c3ccco3)o2)C2CCC2)cc1` (stereo not drawn), for which the INHIBITION amounted to 50.8%. Take `CCOC(=O)Cn1cnc2nc3n(c2c1=O)CCC3`: the INHIBITION is recorded as 81.2%. The figure for `CCOC(=O)c1ccc(NC(=O)c2c(O)nc3c(c2O)CCCC3)cc1` is 27.5%; for `COCCn1ccc2c(C(=O)NCC3CCCO3)cccc21` (stereo not drawn) it is 23.7%.

For `Cc1ccc(N2CCc3sc(C(=O)NCCN4CCCC4)cc32)nn1`, the INHIBITION is -15.2%. Consider `CCn1cnc(NC(=O)N2CCCC(c3ccccc3)CC2)n1` (stereo not drawn), for which the INHIBITION is 22.4%. In the case of `CSc1ccc(CN(CCO)C(=O)CCNC(C)=O)cc1` it was 18.4%; in that of `c1cc(CNCC2OCCc3cn(CC4CCOCC4)nc32)ccn1` (stereo not drawn), 19.9%; in that of `COCCCN(CCOC)C(=O)Nc1ccccc1-n1cccn1`, 32.2%. In the case of `Cc1nn(C)c(C)c1CC(=O)NCc1cccnc1OC1CCCC1` it was 29.8%. In the case of `Cc1noc(C)c1C(=O)NCc1ccc(N2CCC(C)CC2)nc1` it was 74.9%.

With `COc1ccc(S(=O)(=O)NCCCc2ccc(N(C)C)cc2)cc1Cl`, the INHIBITION is recorded as 41.9%.

In the case of `CC(C)Cc1cc(NC(=O)c2ccc(=O)[nH]n2)n(C)n1`, the INHIBITION is recorded as 40.3%. For `CN(Cc1ccc(Cl)c(F)c1)C(=O)c1ccncc1F`, the INHIBITION was 36.2%. As to `CCCc1nc(C)c(C(=O)NCCNc2ncccn2)s1`, the INHIBITION was 19.6%. In the case of `COc1ccc(OC)c(C2CC(=O)Nc3nc(N4CCOCC4)sc32)c1` (stereo not drawn) it was 7.66%; in that of `Cc1ccc(CN(Cc2ncc[nH]2)C2CC(C)(C)NC(C)(C)C2)o1`, 91.6%; in that of `CN1C[C@@H](O)[C@]2(CCN(C(=O)c3ccccc3)C2)S1(=O)=O`, 8.61%. In the case of `CN(C)CC1CN(Cc2nc(-c3ccccn3)no2)CCO1` (stereo not drawn) it was -11.4%; in that of `CCCn1cc(-c2ccnc(NC3CCc4ccccc4C3)n2)c(C)n1` (stereo not drawn), 89.6%. The figure for `CCOc1cc(C(=O)N(C)C)ccc1NC(=O)C(C)c1ccsc1` (stereo not drawn) is 51.5%.

Consider `c1ccc(NCc2cnc3n2CCN(C2CCOC2)CC3)nc1` (stereo not drawn), for which the INHIBITION turned out to be 81.2%. The figure for `O=C(NCc1cccnc1)c1nc2c(s1)CCCN2C(=O)C1CC1` is 27.6%; for `Fc1cccc(-c2nccnc2C2CCCNC2)c1` (stereo not drawn) it is 8.72%.

Turning to `Cc1ccc(C(=O)N2C[C@H](NS(C)(=O)=O)[C@@H](C(C)C)C2)cc1F`, the INHIBITION is reported as 14.3%.

For `Cc1ccccc1C(=O)NC1CCN(c2cnn(C)c2)C1=O` (stereo not drawn), the INHIBITION is recorded as 11.7%.

Turning to `CS(=O)(=O)Cc1ccc(Cl)c(NCc2noc(C3CC3)n2)c1`, the INHIBITION amounted to 57.8%.

For `O=C(NC1(c2nccs2)CCCC1)c1cc(C2CC2)on1`, the INHIBITION is listed as 36.5%. In the case of `CC(C)Oc1ccc(CNC(=O)CC(F)(F)F)cc1F` it was -4.69%.
